This assay deals with Vero E6 infected with SARS-CoV-2. Briefly: inhibition of SARS-CoV-2 cytopathic effect; higher = more antiviral protection, active = above 15. Particulars: 48 h. On the technique in general: Cytopathic effects are the visible damage that an infection or toxin causes in cultured cells.

Results on 13 compounds are retold here after the supplement of paper PMC13380429.

Values without a mark were called inactive.

Regarding `O=C(NNC(=O)c1ccc(CNS(=O)(=O)c2ccc(F)c(Cl)c2)cc1)c1ccccc1`, the “inhibition of SARS-CoV-2 cytopathic effect” value (“inhibition” below) is, setting by setting: (1 nM) -1.42%; (8.33 nM) -1.3%; (100 nM) 3.13%; (833.33 nM) 0.57%; (10000 nM) -0.76%.

With `Nc1nc(N)nc(NC2CC2)n1` [cyromazine], the “inhibition” value (1 nM) is -2.63%; the “inhibition” value (8.33 nM) is -0.52%; the “inhibition” value (100 nM) was 2.15%; the “inhibition” value (833.33 nM) is 2.37%; the “inhibition” value (10000 nM) was 0.6%.

Consider `CCOC(=O)c1ncn2c1[C@@H]1CCCN1C(=O)c1cc(OC)ccc1-2`, for which the “inhibition” value is -0.88% (1 nM); 0.22% (8.33 nM); 0.35% (100 nM); -0.77% (833.33 nM); 0.55% (10000 nM).

As to `CCCCN(CCCC)CCC(O)c1cc2c(Cl)cc(Cl)cc2c2cc(C(F)(F)F)ccc12` (stereo not given) [halofantrine], the “inhibition” value was -1.32% (1 nM); 2.28% (8.33 nM); 3.05% (100 nM); -1.63% (833.33 nM); -1.68% (10000 nM).

As for `O=C(O)CNC(=O)C1C(=O)N(C2CCCCC2)C(=O)N(C2CCCCC2)C1=O` [daprodustat], the “inhibition” value (1 nM) was -0.26%; the “inhibition” value (8.33 nM) is 1.23%; the “inhibition” value (100 nM) is 2.21%; the “inhibition” value (833.33 nM) was 2.38%; the “inhibition” value (10000 nM) was -0.29%.

On to `O=C(O)C(Cl)Cl` [dichloroacetate], for which the “inhibition” value is 4.14% (1 nM); 1.34% (8.33 nM); 2.35% (100 nM); 0.22% (833.33 nM); 2.63% (10000 nM).

In the case of `O=C(O)CCCC[C@@H]1CCSS1` [thioctic-acid], the “inhibition” value (1 nM) is 0.04%; the “inhibition” value (8.33 nM) was -0.43%; the “inhibition” value (100 nM) is -1.56%; the “inhibition” value (833.33 nM) is 1.13%; the “inhibition” value (10000 nM) is -3.32%.

As for `COc1ccc(CCC(=O)c2c(O)cc(O[C@@H]3O[C@H](CO)[C@@H](O)[C@H](O)[C@H]3O[C@@H]3O[C@@H](C)[C@H](O)[C@@H](O)[C@H]3O)cc2O)cc1O` [Neohesperidin dihydrochalcone (Nhdc)], the “inhibition” value runs as follows: (1 nM) -1.62%; (8.33 nM) -3.36%; (100 nM) -1.21%; (833.33 nM) 0.9%; (10000 nM) -1.64%.

Consider `N#CCC1(n2cc(-c3ncnc4[nH]ccc34)cn2)CN(C2CCN(C(=O)c3ccnc(C(F)(F)F)c3F)CC2)C1` [itacitinib], for which the “inhibition” value runs as follows: (1 nM) 1.05%; (8.33 nM) 1.83%; (100 nM) 0.96%; (833.33 nM) -0.18%; (10000 nM) -3.04%.

`O=C(NCCN1CCC2(CC1)C(=O)NCN2c1cccc(F)c1)c1ccc2ccccc2c1`: the “inhibition” value is 0.75% (1 nM); 3.53% (8.33 nM); 1.66% (100 nM); 1.45% (833.33 nM); 83.1% (active) (10000 nM).

Take `S=C(NCCc1ccccn1)Nc1ccc(Br)cn1` [trovirdine]: the “inhibition” value runs as follows: (1 nM) 2%; (8.33 nM) 2.79%; (100 nM) 2.61%; (833.33 nM) 1.44%; (10000 nM) 0.69%.

Consider `CN1c2cc3c(cc2N=C(c2ccc(C(=O)O)cc2)c2ccccc21)C(C)(C)CCC3(C)C`, for which the “inhibition” value reads like this: (1 nM) 4.92%; (8.33 nM) 2.01%; (100 nM) -1.76%; (833.33 nM) 0.01%; (10000 nM) -7.42%.

`O=C1NC(=O)[C@@H](c2cn3c4c(cccc24)CCC3)[C@@H]1c1c[nH]c2ccccc12` [tivantinib]: the “inhibition” value reads like this: (1 nM) -0.36%; (8.33 nM) -0.11%; (100 nM) -2.57%; (833.33 nM) -1.94%; (10000 nM) 2.92%.
